RE007 growth inh – less growth of the S. pombe RE007 Vpr strain; S. pombe RE007 Vpr strain, BacTiter-Glo ATP luminescence, 24 h; Potency, µM (top dose mostly 92.2 µM), for inactives: top-dose activity change, negative = less growth, usual class: inhibitors; 360,000 tested, 0.21% active; AID 651644; active = well fitted falling curve with a large enough effect; inconclusive = small, poorly fitted or top-dose-only effect; inactive = no such curve, though single readings can be large or run the other way; note: potency is the fitted concentration of half-maximal effect; % is set by controls: 0 for no effect and ±100 for the full control effect; nearly all actives have a fitted effect of over 50% in size
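Fission yeast RE007 carrying one integrated HIV-1 vpr copy, seeded at OD 0.01 in PMG+AL medium with 23 nL pinned compound. Grown 24 h at 30 degrees; viability read by BacTiter-Glo luminescence after 5 min.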
Tb PYK inh – inhibitors of Trypanosoma brucei pyruvate kinase; Q57TT1; TbPYK enzyme, Kinase-Glo Plus ATP luminescence, 45 min; Potency, µM (highest dose often 76.8 µM), without a hit: at the highest dose activity, negative = inhibition, most hits filed as inhibitors; 410,000 tested, 0.12% active; AID 624173; note: potency is the fitted concentration of half-maximal effect; % is set by controls: 0 for no effect and ±100 for the full control effect; nearly all actives have a fitted effect of over 50% in size
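Quantitative HTS: titrated library compounds versus trypanosomal pyruvate kinase in TEA buffer (pH 7.2) containing KCl, MgCl2, BSA and Tween-20. Reactions were initiated with ADP, 130 uM final. Kinase-Glo Plus luminescence was read after 45 min at RT.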
LmPK inh – blocks Leishmania mexicana pyruvate kinase activity. Q27686. purified LmPK, Kinase-Glo ATP luminescence, 1 h. Potency, µM (top dose mostly 57.5 µM), inactives show top-dose activity change, negative = inhibition, hits mostly inhibitors. 290,000 tested, 0.37% active; note: potency is the fitted concentration of half-maximal effect; % is set by controls: 0 for no effect and ±100 for the full control effect
Target sequence (Q27686 whole entry, looked up): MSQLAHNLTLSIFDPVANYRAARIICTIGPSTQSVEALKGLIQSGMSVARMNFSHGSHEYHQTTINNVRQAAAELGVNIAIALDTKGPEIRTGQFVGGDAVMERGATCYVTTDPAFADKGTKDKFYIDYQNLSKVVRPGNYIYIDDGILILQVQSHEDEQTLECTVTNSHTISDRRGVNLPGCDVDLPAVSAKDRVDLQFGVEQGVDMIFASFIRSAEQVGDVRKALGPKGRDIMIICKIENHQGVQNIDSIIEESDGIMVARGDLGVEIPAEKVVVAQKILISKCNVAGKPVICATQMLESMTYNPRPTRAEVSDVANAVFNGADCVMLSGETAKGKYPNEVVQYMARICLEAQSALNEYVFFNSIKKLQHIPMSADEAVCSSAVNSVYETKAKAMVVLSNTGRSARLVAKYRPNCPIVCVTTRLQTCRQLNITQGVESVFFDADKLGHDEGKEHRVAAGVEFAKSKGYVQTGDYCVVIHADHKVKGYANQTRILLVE
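Pyruvate kinase activity monitored as ATP production (luciferase luminescence). Conditions: 0.1 nM enzyme, 0.5 mM PEP, 0.1 mM ADP, 1 h, RT; normalized against uninhibited and no-enzyme wells.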
Shiga toxin inh – blocks Shiga toxin action in Vero cells | inhibition, % at 38.7 µM | AID 2315 | 290,000 tested, 9.2% active | Vero cells, Shiga toxin protein synthesis inhibition reporter; in the data active = inhibition mostly above about 28%, no sharp cut-off; inactive = mostly below about 43%; note: 0% is about no effect
Giardia FBPA inh – inhibitors of Giardia lamblia fructose-1,6-bisphosphate aldolase | A8B2U2 | purified Giardia FBPA | Potency, µM (highest dose often 59.6 µM), inactives show at the top dose activity, negative = inhibition, usual class: inhibitors | 290,000 tested, 0.71% active; note: potency is the fitted concentration of half-maximal effect; % is set by controls: 0 for no effect and ±100 for the full control effect; nearly all actives have a fitted effect of over 55% in size
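Giardia FBPA (40 nM reagent) was preincubated 10 min at RT with compound (up to 57.5 uM final), then substrate plus GAPDH/TPI/NAD/arsenate coupling system with diaphorase/resazurin was added; resorufin fluorescence (525/598 nm) was read after 20 min.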
CHX counter-1 – affects cycloheximide protein synthesis inhibition readout, counter-screen; cell reporter, cycloheximide protein synthesis inhibition counterscreen; max response, %; 300,000 tested, 12% active; AID 2314; in the data active = max response mostly above about 13%, no sharp cut-off; inactive = mostly below about 14%; note: read at 38.3 µM for the half of the compounds with a filed dose; 0% is about no effect
CHX counter-2 – affects protein synthesis reporter in cycloheximide counter-screen; shares compounds with Shiga toxin inh; Cycloheximide counterscreen, protein synthesis reporter, Shiga toxin assay; Potency, µM (titrated, usually from 38.3 µM), without a hit: at the highest dose activity (activation), usual class: activators; 510 tested, 3% active; AID 2318; calls by dose curve; note: potency is the fitted concentration of half-maximal effect; 0% is about no effect
* = called active by the depositor; ? = inconclusive; · = no result given; + = active, no number; [ ] = remark or other dose. The entries come from a sample that favours hits as a whole. Unless noted, calls come from the whole dose curve; as a rule, active = well fitted curve in the direction sought with a large enough effect; inconclusive = small, poorly fitted or top-dose-only effect, or another doubt; inactive = no such curve, though single readings can be large; an effect the other way counts as inactive or inconclusive.

SMILES | RE007 growth inh | Tb PYK inh | LmPK inh | Shiga toxin inh | Giardia FBPA inh | CHX counter-1 | CHX counter-2
CN(C)c1ccc(/C=C/C#N)cc1 | ? | -18.4% | 4.1% | 30.7* | -0.8% | 9.3 | 4.6%
CCCCc1ccc(NS(=O)(=O)N(C)C)cc1 | 3.5% | -2.1% | -6.6% | 71.9* | -4.1% | 1.5 | 2.5%
CCOC(=O)N1CCN(CC(=O)NC(=O)Nc2ccc3c(c2)OCCO3)CC1 | 3.6% | -8.7% | · | · | · | · | ·
Fc1ccc(Br)cc1C1C=C(c2ccc(Br)cc2)Nc2nnnn21 (stereo unspecified) | · | 0.7% | · | · | · | · | ·
CN1/C(=C\C(=O)c2ccco2)C(C)(C)c2ccccc21 | ? | 0.8% | -0.8% | 13.1 | -23.1% | -2.1 | ·
CCn1c(SCC(=O)O)nnc1-c1ccc2[nH]c(C)c(C)c2c1 | -11.2% | -14.8% | 1.6% | 26.7* | 4.5% | 14.2 | 5.3%
CC(C)(C)c1cc(CCC(=O)N2CCC2)cc(C(C)(C)C)c1O | -9.5% | 26.0% | -8.9% | 14.0* | · | 13.5 | 4.6%
CSc1nc(SCCO)c2sc3nc(-c4ccco4)c4c(c3c2n1)CC(C)(C)OC4 | -23.6% | 13.0% | -1.4% | 80.6* | -10.8% | -5.4 | -1.7%
O=C1Cc2cc([N+](=O)[O-])ccc2N1c1c(Cl)cccc1Cl | -3.5% | 4.0% | 1.3% | 64.1* | -7.0% | -2.5 | -5.2%
O=C(COC(=O)c1cnccn1)Nc1ccccc1-c1ccccc1 | -7.8% | -3.4% | · | · | · | · | ·
CCc1nc(SCc2nnc(-c3ccc(C)cc3)o2)c2c(C)c(C)sc2n1 | 5.9% | 5.4% | · | · | · | · | ·
O=C(/C=C/C#Cc1cccc(NS(=O)(=O)c2ccccc2)c1)NO | · | · | · | 64.8* | -12.4% | 12.9 | 0.2%
COc1ccc(C(C)(C)C)cc1NC(=O)c1ccc2c(c1)SC1=NS(=O)(=O)CCN12 | -6.6% | -3.3% | 4.2% | 40.3* | -2.7% | -2.6 | -1.4%
COC(=O)c1sc(NC(=O)COc2cccc3ccccc23)nc1C | 3.5% | 3.4% | 1.6% | -14.8 | 6.5% | -1.6 | ·
CCOC(=O)c1ccc(NC(=O)CSc2nc(-c3ccc(F)cc3)cc(C(F)(F)F)c2C#N)cc1 | · | -4.2% | · | · | · | · | ·
CC(C)NS(=O)(=O)c1ccc(OCC(=O)Nc2ccccc2F)cc1 | 0.4% | 0.2% | -4.2% | 33.6* | 0.8% | 7.0 | 8.2%
CC(=O)c1ccc(NC(=O)CCc2c(C)nn(-c3ccc4nnc(C)n4n3)c2C)cc1 | · | -0.8% | · | · | · | · | ·
COc1cccc(-c2noc(CCC(=O)NCCc3ccccc3)n2)c1 | -1.3% | 0.5% | 8.1% | 49.3* | -1.6% | 11.0 | 7.9%
COCCCn1c(SCC(=O)OC2CCCCC2)nnc1-c1cccs1 | -1.8% | 0.6% | 11.8% | 86.0* | -0.6% | -1.2 | -1.6%
Cc1cc(C(=O)COC(=O)CNS(=O)(=O)c2ccc3ccccc3c2)c(C)n1-c1ccccc1 | 10.0% | -7.5% | 0.2% | + | 5.9% | 9.6 | 4.8%
CC(=O)Nc1ccc2c(c1)CCCC2 | -23.2% | 1.7% | -0.8% | 19.8* | -1.3% | -2.8 | -0.4%
COc1ccccc1N(Cc1ccccc1)S(=O)(=O)c1cccc(C(=O)Nc2ccc(C)cn2)c1 | 4.5% | -1.2% | · | · | · | · | ·
COc1cc(/C=C(\C#N)c2nc3ccccc3[nH]2)cc(Cl)c1OCc1ccccc1Cl | · | -3.5% | · | · | · | · | ·
O=C(Nc1cccc(Cl)c1)c1csc([C@@H]2C[C@H](O)[C@@H](CO)O2)n1 | -13.6%[18.4 µM] | -0.7% | · | · | · | · | ·
COc1ccc(N2CCN(CC(=O)Nc3ccc(C)c(C)c3)CC2)cc1 | -10.0% | -3.5% | -1.2% | -4.8 | -6.9% | -3.4 | ·
Cc1cc(C)cc(NC(=O)Cn2cc(S(=O)(=O)NC(C)(C)C)c(S(=O)(=O)NC(C)(C)C)c2)c1 | · | 1.3% | · | · | · | · | ·
Cc1ccc(C(=O)NCc2ccc3c(c2)OCO3)o1 | 6.9% | -2.2% | -2.2% | · | -4.0% | 1.6 | ·
Cn1c(-[n+]2c(-c3ccccc3)cc(-c3ccccc3)cc2-c2ccccc2)nc2cc([N+](=O)[O-])ccc21 | 0.2% | -8.0% | -1.3% | 42.3* | ? | 12.4 | -3.4%
CC(=O)c1ccccc1Oc1ncnc(N)c1[N+](=O)[O-] | 0.6% | 4.2% | 2.8% | 29.2* | -0.2% | 2.0 | 0.4%
COc1ccccc1NC(=O)c1sc2ncn(Cc3ccccc3Cl)c(=O)c2c1C | · | -1.8% | · | · | · | · | ·

Source: PubChem
